In PubChem BioAssay AID1159580 (chemical genetic matrix, 2015):
Several values for one entry are separate records, joined by “and”; a condition that tells them apart may be missing. Equal entries are not always repeated. Out of some 5,500 compounds screened, about 2,000 (36%) were called active. Inconclusive results (about 18%) are left out. No stated cut-off is given here; in the data, active means normalized growth mostly below about 0.91 (no sharp cut-off); inconclusive means no clear call, values can overlap the other calls; inactive means mostly above about 0.92. The list shows a part of the results.

Assay: chemical genetic growth profiling, strain panel (AID 1159580);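 further: tested at 20 µM; growth read once vehicle control cultures reached saturation at 30 °C; 1 = growth at the plate median or of vehicle wells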
Details: S. cerevisiae deletion strains, growth OD

Measured: normalized growth

CC1Cc2ccccc2N1NC(=O)c1ccc(Cl)c(S(N)(=O)=O)c1 (centres undefined)
inactive: locus YAL013W, strain DEP1, stronger effect = lower value 1.01 | locus YAL021C, strain ccr4, stronger effect = lower value 1 | locus YAL026C, strain drs2, stronger effect = lower value 1 | locus YAL030W, strain snc1, stronger effect = lower value 0.998 | locus YBL061C, strain skt5, stronger effect = lower value 0.999 | locus YBR009C, strain hhf1, stronger effect = lower value 0.996 | locus YBR021W, strain FUR4, stronger effect = lower value 1.01 | locus YBR023C, strain chs3, stronger effect = lower value 1 | locus YBR171W, strain sec66, stronger effect = lower value 0.997 | locus YBR229C, strain ROT2, stronger effect = lower value 1.01 | locus YBR231C, strain swc5, stronger effect = lower value 0.978 | locus YBR279W, strain paf1, stronger effect = lower value 1 | locus YCL011C, strain gbp2, stronger effect = lower value 1.01 | locus YCL016C, strain dcc1, stronger effect = lower value 0.996 | locus YCL029C, strain bik1, stronger effect = lower value 1.01 | locus YCL061C, strain MRC1, stronger effect = lower value 1.01 | locus YCL069W, strain vba3, stronger effect = lower value 0.991 | locus YCR088W, strain abp1, stronger effect = lower value 1.01 | locus YDL005C, strain med2, stronger effect = lower value 0.999 | locus YDL035C, strain GPR1, stronger effect = lower value 1.02 | locus YDL040C, strain nat1, stronger effect = lower value 0.997 | locus YDL074C, strain BRE1, stronger effect = lower value 1.02 | locus YDL101C, strain DUN1, stronger effect = lower value 1.01 | locus YDL134C, strain PPH21, stronger effect = lower value 1.03 | locus YDL185W, strain tfp1, stronger effect = lower value 0.989 | locus YDL192W, strain arf1, stronger effect = lower value 0.999 | locus YDR001C, strain nth1, stronger effect = lower value 1 | locus YDR069C, strain doa4, stronger effect = lower value 1 | locus YDR101C, strain arx1, stronger effect = lower value 1.02 | locus YDR137W, strain rgp1, stronger effect = lower value 1.01 | locus YDR159W, strain sac3, stronger effect = lower value 0.992 | locus YDR162C, strain NBP2, stronger effect = lower value 1.01 | locus YDR195W, strain ref2 0.979 | locus YDR297W, strain sur2, stronger effect = lower value 0.998 | locus YDR318W, strain mcm21, stronger effect = lower value 0.991 | locus YDR334W, strain swr1, stronger effect = lower value 1.01 | locus YDR335W, strain msn5, stronger effect = lower value 1 | locus YDR388W, stronger effect = lower value 1 | locus YDR392W, strain spt3, stronger effect = lower value 0.973 | locus YDR502C, strain sam2, stronger effect = lower value 1 | locus YEL003W, strain gim4, stronger effect = lower value 1 | locus YEL037C, strain rad23, stronger effect = lower value 1 | locus YEL061C, strain CIN8 (second series), stronger effect = lower value 0.999 | locus YEL061C, strain CIN8, stronger effect = lower value 1.01 | locus YER015W, strain faa2, stronger effect = lower value 1.01 | locus YER016W, strain bim1, stronger effect = lower value 0.995 | locus YER110C, stronger effect = lower value 0.996 | locus YER111C, strain swi4, stronger effect = lower value 1 | locus YER155C, strain BEM2 (second series), stronger effect = lower value 1.01 | locus YER155C, strain BEM2, stronger effect = lower value 1.01 | locus YER167W, strain BCK2, stronger effect = lower value 1.01 | locus YFR010W, strain ubp6, stronger effect = lower value 1 | locus YGL078C, strain dbp3, stronger effect = lower value 1 | locus YGL086W, strain mad1, stronger effect = lower value 1.01 | locus YGL167C, strain pmr1, stronger effect = lower value 1 | locus YGL173C, strain kem1, stronger effect = lower value 1.01 | locus YGL227W, strain vid30, stronger effect = lower value 0.999 | locus YGL240W, strain doc1, stronger effect = lower value 0.996 | locus YGL248W, strain PDE1, stronger effect = lower value 1.01 | locus YGL253W, strain hxk2, stronger effect = lower value 0.993 | locus YGR078C, strain PAC10, stronger effect = lower value 1.01 | locus YGR135W, strain pre9, stronger effect = lower value 0.972 | locus YGR229C, strain SMI1, stronger effect = lower value 1.02 | locus YGR252W, strain gcn5, stronger effect = lower value 0.938 | locus YHR013C, strain ard1, stronger effect = lower value 1.02 | locus YHR027C, strain rpn1, stronger effect = lower value 1.01 | locus YHR030C, strain SLT2, stronger effect = lower value 1 and 0.987 | locus YHR079C, strain IRE1 (second series), stronger effect = lower value 0.994 | locus YHR079C, strain IRE1, stronger effect = lower value 0.989 | locus YHR094C, strain hxt1, stronger effect = lower value 0.993 | locus YHR129C, strain ARP1, stronger effect = lower value 1.01 | locus YHR142W, strain chs7, stronger effect = lower value 0.994 | locus YHR200W, strain rpn10, stronger effect = lower value 1.01 | locus YIL066C, strain RNR3, stronger effect = lower value 1.02 | locus YIL073C, strain SPO22, stronger effect = lower value 0.991 | locus YIL125W, strain kgd1, stronger effect = lower value 0.995 | locus YIR030C, strain dcg1, stronger effect = lower value 1 | locus YJL092W, strain hpr5, stronger effect = lower value 0.994 | locus YJL095W, strain BCK1 (second series), stronger effect = lower value 1 | locus YJL095W, strain BCK1, stronger effect = lower value 1.01 and 0.979 | locus YJL115W, strain asf1, stronger effect = lower value 1 | locus YJL129C, strain trk1, stronger effect = lower value 0.989 | locus YJL134W, strain LCB3, stronger effect = lower value 1.01 | locus YJL154C, strain vps35, stronger effect = lower value 1 | locus YJL164C, strain tpk1, stronger effect = lower value 0.998 | locus YJL166W, strain qcr8, stronger effect = lower value 0.997 | locus YJL168C, strain set2, stronger effect = lower value 1 | locus YJL187C, strain SWE1 (second series), stronger effect = lower value 1.01 | locus YJL187C, strain SWE1, stronger effect = lower value 0.999
